Laboratory results as given in article PMC4552634, “A New Set of Chemical Starting Points with Plasmodium falciparum Transmission-Blocking Potential for Antimalarial Drug Discovery” (PLoS ONE, 2015).
Among all 13,000 compounds or so, about 3,200 (25%) showed an effect of 50% or more. This is one part of the list.

test system: P. falciparum stage V gametocytes; parameters: BacTiter-Glo ATP luminescence viability of purified stage V gametocytes in 384-well plates, per cent inhibition versus DMSO; details: 48 h, 5 µM; inhibitor

SMILES	% Inhibition [%]
Cc1cccc(CNc2nc(C)cc(N[C@@H](Cc3ccccc3)C(=O)NCc3cccc(F)c3)n2)c1 [TCMDC-134887]	21.53
O=C(Nc1nccs1)c1cc(-c2cccnc2)nc2ccc(Br)cc12 [TCMDC-125215]	-12.6
CSc1nccc(-c2ccc3ccnc(N)c3c2)n1 [TCMDC-136641]	63.58
CCN1CCC(N(Cc2ccc(-c3ccc(C(F)(F)F)cc3)cc2)C(=O)Cn2nc(C)c(=O)cc2SCc2ccc(F)cc2)CC1 [TCMDC-141284]	72.73
CCCCc1ccc(-c2nc(NC(=O)Nc3nc(-c4ccccc4)[nH]c3C(=O)OCC)c(C(=O)OCC)[nH]2)cc1 [TCMDC-138897]	-17.92
Fc1ccc2[nH]c(-c3ccccc3)nc2c1CN1CCC(N2CCCC2)CC1 [TCMDC-136310]	4.53
CC(C)Cn1c(Sc2ccc(C#N)c([N+](=O)[O-])c2)nnc1-c1ccccc1Cl [TCMDC-135609]	54.29
C=CCOC(=O)N1CCC(CNCc2ccc(-c3cccc(-c4nc5ccccc5[nH]4)c3)cc2)C1.O=C(O)C(F)(F)F (stereo not drawn) [TCMDC-132566]	89.86
O=C(Nc1cccc(-c2ccc(CN3CCC(O)CC3)cc2)c1)c1cccc(Cl)c1 [TCMDC-132645]	-15.01
COc1ccc(CN2CCCC(C(=O)c3ccc(C(F)(F)F)cc3)C2)c(O)c1 (stereo not drawn) [TCMDC-124631]	43.69
Cc1c(C)n(C2CCCCC2)c2ncnc(OC3CCN(CC(=O)NC4CC4)CC3)c12 [TCMDC-124853]	15.8
CCN(CC)c1nc(Nc2cc(C)ccc2C)nc(Nc2ccccc2O)n1 [TCMDC-125766]	-38.82
CS(=O)(=O)CCCNCc1ccc(-c2cc3c(Nc4ccc(OCc5ccccc5)cc4)ncnc3cn2)o1 [TCMDC-138081]	11.38
Cc1cccc(Nc2nc(NCCCCN)nc3cc[nH]c(=O)c23)c1 [TCMDC-134946]	47.91
CC(=O)c1nccc(C)c1N [TCMDC-139307]	-14.24
CN1CC[C@@H](Oc2cc(NC(=O)Nc3ccc(Cl)c(C(F)(F)F)c3)ccc2Cl)C1 [TCMDC-136149]	23.18
CCc1ccc(-n2c(=O)c3cccnc3n2CC(=O)NC2CCCC2)cc1 [TCMDC-125158]	-2.653
CC1(C(=O)Nc2ccc([N+](=O)[O-])cc2O)CC2c3ccccc3C1c1ccccc12 (stereo not drawn) [TCMDC-124076]	-1.633
CCN1CCC(N(Cc2ccc(-c3ccc(C(F)(F)F)cc3)cc2)C(=O)Cn2c(CCc3cccc(F)c3F)nc(=O)c3ccccc32)CC1 [TCMDC-141048]	116.3
COC(=O)/C=C/c1ccc(CC(C)NCC(O)c2cccc(Br)c2)cc1 (stereo not drawn) [TCMDC-131443]	13.24
Fc1ccc(C(OCC2CCCN(Cc3cccc4cccnc34)C2)c2ccc(F)cc2)cc1 (stereo not drawn) [TCMDC-136044]	-14.61
COc1ccc(CNCCCCCCNCc2ccc(OC)c3ccccc23)c2ccccc12 [TCMDC-137631]	111.4

SMILES	% Inhibition [%]
O=C(Nc1ccc2c(c1)CCN2C1CCN(Cc2cccc(F)c2F)C1)c1ccco1 (stereo not drawn) [TCMDC-135067]	14.1
N#Cc1cccc(C(=O)Nc2cccc(-c3ccc(C(=O)Nc4cccnc4)cc3)c2)c1 [TCMDC-133695]	-12.11
S=C(NN=Cc1ccccn1)Nc1ccc(Cl)c(Cl)c1 [TCMDC-125522]	102.5
Cc1nnc2c(NC(=O)NC3CCCC3)cc3cc(-c4ccc(CN5CCN(C)CC5)cc4)ccc3n12 [TCMDC-136717]	93.03
Cc1ccccc1C1CCN(c2ccc(C(=O)NC3CC3)cn2)CC1 [TCMDC-134592]	24.07
CC[C@@H]([C@@H](Cc1cc2ccccc2s1)C(=O)N[C@@H](CCCCNC(=O)OCc1ccccc1)C(=O)Nc1ccccn1)N(O)C=O [TCMDC-138086]	8.625
CN(c1ccc2c(c1)nc(NC(=O)C1(c3cc(F)ccc3F)CC1)n2C)c1ccnc(Nc2cccc(CS(C)(=O)=O)c2)n1 [TCMDC-141964]	-60.83
CCOc1ccc(/C=C/C(=O)Nc2cccc3c2CCN(C)C3)cc1 [TCMDC-139243]	3.869
CCC(CC)N1C(=O)C(c2ccccc2)(c2ccccc2)N=C1N [TCMDC-136516]	-14.59
CC(C)(C)c1cc(NC2CC2)nc(-c2ccccn2)n1 [TCMDC-125826]	69.03
O=C(Nc1cccc(-c2cccc(-c3nc4ccc(F)cc4[nH]3)c2)c1)c1ccncc1 [TCMDC-136959]	85.81
CCn1cnc2c(N3CCCC3=O)cc(C(=O)N[C@@H](Cc3ccccc3)[C@H](O)CNC3CCCCC3)cc21 [TCMDC-135231]	-30.5
Cc1cccc(Nc2nccc(Nc3cccc(C(=O)NCCN4CCOCC4)c3)n2)c1 [TCMDC-124774]	-4.453
COC(=O)c1ccc(CCCNCC(O)c2cccc(C(F)(F)F)c2)cc1 (stereo not drawn) [TCMDC-131462]	1.956
COc1cc2ncnc(Nc3ccc(OCc4ccccc4)c(C(F)(F)F)c3)c2cc1OC [TCMDC-131921]	4.607
O=C(c1cc(-c2ccccc2)n[nH]1)N1CCN(S(=O)(=O)c2ccc(Cl)s2)CC1 [TCMDC-124697]	44.38
Cc1nc(N)nc(N)c1-c1ccc(Br)cc1 [TCMDC-137374]	-63.84
COc1ccc(-c2ccc(NC(=O)c3cccc(Cl)c3)cc2)cc1CN(C)CCO [TCMDC-132527]	86.37
COc1cc2ccccc2cc1CNCCCCCCNCc1cc2ccccc2cc1OC [TCMDC-137955]	4.122
O=C(Nc1cccc(CN2CCCN(Cc3ccsc3)CC2)c1)c1ccc(Cl)c(Cl)c1 [TCMDC-134581]	-57.04
COc1ccc(S(=O)(=O)N(CC(=O)NN=C(C)c2cccs2)c2cc(C)cc(C)c2)cc1OC [TCMDC-125737]	0.7472
COc1cccc2c(O)c(CNC3CCCCC3)ccc12 [TCMDC-137595]	11.64

SMILES	% Inhibition [%]
CC1CN(Cc2ccc(C#N)cc2)CCN1c1ccc(NC(=O)c2cccs2)cc1 (stereo not drawn) [TCMDC-134949]	-2.454
COc1ccc(CC2(c3ccc(F)cc3)N=C(N)N(CCCc3cccnc3)C2=O)cc1 (stereo not drawn) [TCMDC-136541]	12.34
CCC(C)CNC(=O)CN1CN(c2ccccc2)C2(CCN(C(=O)c3ccc(Br)cc3)CC2)C1=O (stereo not drawn) [TCMDC-125167]	-9.167
COc1ccccc1CCNc1ncc(F)c(N[C@@H](Cc2ccccc2)C(=O)NCCc2ccccc2)n1 [TCMDC-134948]	4.371
CCN(CC)c1cc(C)c2cc(NC(=O)c3cc(=O)c4ccccc4o3)ccc2n1 [TCMDC-123592]	0.01985
Cc1cccc2nc(-c3ccc(-c4ccc(NC(=O)Nc5cccc(C#N)c5)cc4)s3)[nH]c12 [TCMDC-133189]	17.89
O=C(NCc1ccc(Cl)cc1)c1ccc(C(=O)NCC2CCCN2CC2CCCCC2)cc1 (stereo not drawn) [TCMDC-136754]	-3.385
Cc1[nH]nc2cc(Nc3ccnc(Nc4ccc(CN5CCOCC5)cc4)n3)ccc12 [TCMDC-138633]	14.24
COc1ccc(CC(=O)NC2CCN(c3ccnc4cc(Cl)ccc34)C2)cc1 (stereo not drawn) [TCMDC-133665]	-28.04
CS(=O)(=O)c1ccc(OCCCN(Cc2ccccc2C(F)(F)F)c2ccc(C#N)c(C(F)(F)F)c2)cc1 [TCMDC-135467]	19.91
COc1cccc2cc(C(=O)N[C@@H](CC(C)C)C(=O)N[C@H](/C=N/NC(=O)OC(C)(C)C)CC(=O)OC(C)(C)C)oc12 [TCMDC-136085]	28.48
CC(C)CNC(=O)c1cncc(-c2cccc(CNC3Cc4ccccc4C3)c2)c1 [TCMDC-134219]	-68.65
Cc1cccc(CN2CCC(C(=O)Nc3ccc(-c4nc5ccccc5[nH]4)cc3)CC2)n1 [TCMDC-124614]	-28.63
CC(C)(CN)c1nc(-c2ccc(Br)c(O)c2)c(-c2ccncc2)[nH]1 [TCMDC-140680]	-59.77
CS(=O)(=O)CCOCc1ccc(-c2ccc3ncnc(Nc4ccc(OCc5cccc(F)c5)c(Cl)c4)c3c2)o1 [TCMDC-138529]	-28.77
COc1ccccc1CNc1ccnc(N2CC(Oc3ccc(F)cc3)C2)n1 [TCMDC-135118]	57.67
COc1cccc2cc(C(=O)N[C@@H](CC(C)C)C(=O)N[C@H](C=NN3CCOC3=O)Cc3ccccc3)oc12 [TCMDC-136074]	-0.683
CN(C)CCCNC(=O)c1ccccc1Sc1ccccc1C#N [TCMDC-137689]	-3.028
CC(=NNc1nc2ccccc2s1)c1ccccn1 [TCMDC-124267]	64.52
CCNc1cc(C(=O)N[C@@H](Cc2ccccc2Cl)[C@H](O)CNC2CCCCC2)cc(N2CCCCS2(=O)=O)c1 [TCMDC-135223]	16.84
COc1cccc(NC(=O)CSc2nc(-c3ccccc3Cl)ns2)c1 [TCMDC-123544]	62.62
CS(=O)(=O)c1ccc2c(c1)CCN(CCC1CCC(NC(=O)C(=Cc3ccc(Cl)cc3Cl)c3ccc(-c4ccccc4)cc3)CC1)CC2 (stereo not drawn) [TCMDC-141426]	-11.75
